In PubChem BioAssay AID743279 (National Center for Advancing Translational Sciences (NCATS), 2014):
The whole screen tested about 360,000 compounds, of which about 17,000 (4.7%) were called active. Roughly 5% stayed inconclusive and do not appear here. Cut-off read from the data, not from the text of the source: active = activity change below about -50%; inconclusive = mostly about -30% to -49%; inactive = weaker than that. Only a selection was taken, and actives are over-represented in it overall.

assay: qHTS for Inhibitors of Inflammasome Signaling: IL-1-beta AlphaLISA Primary Screen; details: THP-1 LPS/ATP IL-1B secretion, 16 h; at 57.5 µM, stronger effect = lower value
How it was run: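 THP-1 cells pretreated 1 hr with compounds (up to 57.5 uM final), then stimulated with LPS (250 ng/mL final) plus ATP (1.25 mM final); secreted IL-1B measured by AlphaLISA after 16 hr, decreased signal indicating inhibition.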
% is set by controls: 0 for no effect and ±100 for the full control effect.

Compound | activity change
CCN(CC)CCNC(=O)Cn1cnc2sc(C)c(S(=O)(=O)N3CCOCC3)c2c1=O | 14.7% (inactive)
CCCCCCn1c(=O)n2n(c1=O)C[C@]1(OC(=O)NCc3ccc(OC)c(OC)c3)CN(S(=O)(=O)c3ccc(C)cc3)C[C@]1(O)C2 | -2.71% (inactive)
Cc1ccccc1S(=O)(=O)NC(=O)C1(C)CCN1C(=O)Cc1ccc(Cl)cc1Cl (centres undefined) | -18.4% (inactive)
CCN(C(=O)Nc1cccc2ccccc12)c1ccccc1 | 12.7% (inactive)
CCCNC(=O)C1(C)CCN(Cc2csc(-c3ccc(Cl)cc3)n2)C1 (centres undefined) | -26.3% (inactive)
CCn1c2ccccc2c2cc(NC(=O)CNC)ccc21 | -85.6% (active)
COc1ccc(NC(=O)C(C)N2c3cccc4cccc(c34)S2(=O)=O)c(OC)c1 (centres undefined) | 27.8% (inactive)
CC1(C(=O)NS(=O)(=O)c2ccccc2Cl)CCN1C(=O)c1cccc(F)c1 (centres undefined) | 22.3% (inactive)
Cc1ccc(C(=O)N2CCCc3ccccc32)c(Cl)c1 | 64.5% (inactive)
C/C=C/C(=O)OCc1csc(CC(=O)Nc2ccccc2C)n1 | 13.6% (inactive)
Cc1ccc2cccc(OCCCOc3ccccc3CO)c2n1 | -5.38% (inactive)
Cc1ccc(C)c(-n2c(SCC(=O)O)nc3sc4c(c3c2=O)CCCC4)c1 | 0.0998% (inactive)
CC(C)(C)C1CCC(=O)N2CCC[C@]2(c2ccccc2)C1 (some centres undefined) | 0.891% (inactive)
Cc1ccc(C(=O)Nc2ccc(NC(=O)c3cccs3)cc2)c(C)c1 | -12.6% (inactive)
N#C/C(=C(\O)CCl)c1nnc2n1CCCCC2 | 4.27% (inactive)
COc1ccc(Nc2ncnc3sc(C)cc23)cc1 | 1.88% (inactive)
Cc1ccccc1CSc1nnc(-c2ccccn2)n1N | -29.8% (inactive)
CN(C(=O)CSc1nc(C2CC2)nc2ccccc12)c1nc(-c2ccccc2)cs1 | -16.2% (inactive)
COc1ccc(/C=C/C(=O)c2ccc(OC)cc2O)cc1 | -98.1% (active)
CCc1nc2ccc(C(=O)N3CCN(S(=O)(=O)CC)CC3)cn2c1N(C=O)CCC(C)C | 36.3% (inactive)
CC(C)(C)NC(=O)C(CCc1ccccc1)n1c(=O)c(-c2ccccc2)nc2ccccc21 (centres undefined) | 0% (inactive)
CC(C)(C)OC(=O)N(Cc1ccccc1)Cc1ccc(OCc2cccc(NC(=O)c3ccccc3)c2)cc1 | 9.51% (inactive)
CCCCc1nccn1CCn1ccnc1CCCC | -1.41% (inactive)

Compound | activity change
COc1cc2cc(C(=O)N/N=C/c3cccc(OC)c3OC)[nH]c2cc1OC | -70% (active)
CN(C(=O)c1cccc(NC(=O)Cc2ccc(NC(=O)C3CCCN(C(=O)C4CCCC4)C3)cc2)c1)C1CCC1 (centres undefined) | -10.6% (inactive)
CN(c1ccccc1)S(=O)(=O)c1cccc(NC(=O)Cc2c(F)cccc2Cl)c1 | 0% (inactive)
O=C(CSc1nc(C2CC2)nc2ccccc12)Nc1ccc2c(c1)OCCO2 | -71.5% (active)
Cc1ccc(S(=O)(=O)N2CC3C(=O)C[C@@H](c4ccccc4Cl)N(S(=O)(=O)c4ccc(C)cc4)C3CC2c2ccccc2)cc1 (some centres undefined) | -22% (inactive)
O=C(N[C@@H](Cc1ccccc1)C(=O)OCc1ccccc1)c1nc[nH]c1C(=O)NC1CCNCC1 | -10% (inactive)
Cc1cc(C)c2[nH]c(=O)c(C(c3nnnn3Cc3ccc4c(c3)OCO4)N3CCCC3)cc2c1 (centres undefined) | -10.3% (inactive)
Cc1cc(NC(=O)COc2ccc([N+](=O)[O-])cc2)no1 | -22.5% (inactive)
O=S1(=O)C[C@@H](N2CCN(CCO)CC2)[C@H](COCc2ccccc2)N1 | -19.7% (inactive)
CCOC(=O)Cc1csc(NC(NC(=O)OCC)(C(F)(F)F)C(F)(F)F)n1 | 2.86% (inactive)
CCn1nc(C)c(CN2CCN(Cc3ccc(OC)c(C)c3C)C(CCO)C2)c1C (centres undefined) | 9.61% (inactive)
CCC1NC(=O)c2cccnc2-n2c1nc1ccc(C)cc1c2=O (centres undefined) | -3.64% (inactive)
Cc1cccc(C(=O)OCC(=O)Nc2sccc2C(N)=O)c1C | -7.19% (inactive)
COc1ccc(CSc2nnnn2-c2ccc(C(=O)O)cc2)cc1 | -2.8% (inactive)
Cc1ccc(-c2csc(NCCc3nc4cc(Cl)c(Cl)cc4n3CCOCCO)n2)cc1 | -12.6% (inactive)
CCCCn1c(N)c(N(CCOC)C(=O)CSCC(=O)Nc2cccc(C)c2)c(=O)[nH]c1=O | 9.86% (inactive)
CC1(Cc2ccccc2C#N)C(=O)Nc2ccc(-c3ccc4[nH]ccc4c3)cc21 (centres undefined) | 90.5% (inactive)
O=C(Nc1cccc([N+](=O)[O-])c1)c1ccc2c(c1)OCO2 | -4.35% (inactive)
Cc1cc(C)n2c(Nc3c(C)cccc3C)c(CCc3ccccc3)nc2n1 | 0% (inactive)
Cc1onc(C(=O)Nc2ccc3c(c2)OCO3)c1[N+](=O)[O-] | -7.05% (inactive)
COc1cc2c(cc1OC)C(C)N(S(=O)(=O)c1cnc(Cl)c(Cl)c1)CC2 (centres undefined) | -97.4% (active)
COC(=O)[C@]12CCCCC=C1N(Cc1ccc3c(c1)OCO3)C(=O)[C@H](CC(=O)N1CCOCC1)C2 | -18.3% (inactive)
Cc1sc2ncnc(N3CCC(C(=O)Nc4ccc(F)cc4Cl)CC3)c2c1C | -10.9% (inactive)

Compound | activity change
CO[C@@H]1CN(C)C(=O)c2cc(NC(=O)Nc3cc(F)ccc3F)ccc2OC[C@H](C)N(C(=O)c2ccccn2)C[C@@H]1C | 11% (inactive)
O=C(Nc1c(Br)cc2c(c1Br)Cc1cc([N+](=O)[O-])ccc1-2)C(Cl)Cl | 39% (inactive)
CC1CCCC(C)N1C(=O)CN1CCN(c2nc(-c3ccc(F)cc3)cs2)CC1 (centres undefined) | -52.3% (active)
CCCCC(=O)N1CC2(C)CN(C(=O)CCCC)CC(C)(C1)C2=O | 14% (inactive)
O=C(Nc1nnc(-c2ccccc2)o1)c1cc(-c2cccs2)nc2ccccc12 | 23% (inactive)
CCCCCCCCCCOC(=O)Cn1c(COc2cccc(OC)c2)[n+](C)c2ccccc21 | -79.3% (active)
O=C(CSc1ccccc1F)NC1CCS(=O)(=O)C1 (centres undefined) | -10.4% (inactive)
COc1ccc(Cc2nnc(NC(=O)c3ccc(OC)cc3OC)s2)cc1 | -81.7% (active)
C/C(=N\NC(=O)Cc1ccc(Cl)cc1)c1ccccn1 | -103% (active)
CCn1c(SCC(=O)NCC2CCCO2)nc2ccccc21 (centres undefined) | 31.3% (inactive)
N#CCCC(C#N)(c1cccnc1)N1CCOCC1 (centres undefined) | 2.31% (inactive)
CCOc1cc(/C=C2\C(=N)N3N=C(C)SC3=NC2=O)ccc1OCCOc1ccccc1 | 4.36% (inactive)
COc1ccc(CCNC(=O)c2c(C)nn(-c3ccccc3)c2Cl)cc1 | -6.31% (inactive)
O=C(COC(=O)c1cnc(Cl)c(Cl)c1)NCc1ccco1 | 10% (inactive)
C[C@H]1COc2cc(N3CCSCC3)ccc2S(=O)(=O)N1 | 26.2% (inactive)
CCc1ccccc1NC1c2ccccc2C(=O)N1c1cccnc1 (centres undefined) | 0% (inactive)
CCc1nnc(NC(=O)CCC(=O)N2CCN(c3cc(C)ccc3C)CC2)s1 | 36.3% (inactive)
Cc1cccc(-c2ncc(CN3CCC(CO)(CCCc4ccccc4)CC3)cn2)c1 | -19.1% (inactive)
CCc1noc(C)c1C(=O)OCC(=O)c1ccc(NC(=O)CC(C)C)cc1 | 1.82% (inactive)
Cc1ccc(S(=O)(=O)N(CC(=O)Nc2cccnc2)c2ccc(Br)cc2)cc1 | -14.5% (inactive)
Cc1cccc(CS(=O)(=O)c2ncc(Cl)c(C(=O)Nc3ccc(F)cc3)n2)c1 | -93.5% (active)
COc1ccc(-c2nn(-c3ccccc3)cc2CN2CCCO2)c(F)c1 | -28.9% (inactive)
CC(=O)OC[C@@H]1CN(Cc2ccccc2)C[C@H](n2cnc3c(NCc4ccco4)ncnc32)O1 | 16.4% (inactive)

Compound | activity change
O=C(N[C@H]1CC[C@H](CC(=O)N2CCCCC2)O[C@@H]1CO)c1cccc(F)c1 | 34.1% (inactive)
CN(CC(=O)NC1CCN(Cc2ccccc2)CC1)S(=O)(=O)c1ccc(Cl)s1 | -53.7% (active)
Cc1ccc([C@H]2C[C@H](O)[C@@H](n3cc(COC(=O)c4ccccc4)nn3)CN2CC2CCCCC2)cc1 | -1.43% (inactive)
CC(C(=O)NC1CCCC1)N1CCN(S(=O)(=O)c2ccccc2Cl)CC1 (centres undefined) | -3.55% (inactive)
CN(C)C(=O)c1nc2ccc(Cl)cn2c1CNCc1cccc(OC(F)(F)F)c1 | 32.2% (inactive)
O=C(CN1CCN(C(=O)c2ccco2)CC1)Nc1ccc2c(c1)OCO2 | 21.4% (inactive)
CC1(C(=O)NS(=O)(=O)c2ccccc2)CCN1C(=O)C/C=C/c1ccccc1 (centres undefined) | -5.77% (inactive)
CCOC(=O)/C(=C\c1ccc([N+](=O)[O-])cc1)C(=O)c1cc(C(C)=O)c(Nc2ccccc2)s1 | -116% (active)
Cc1cc(C)c(NC(=O)C[N+](C)(C)CC(O)COc2cccc3ccccc23)c(C)c1 (centres undefined) | -86% (active)
O=C(NCCc1ccccc1)/C(=C\c1ccc([N+](=O)[O-])cc1)NC(=O)c1ccccc1 | 4.21% (inactive)
Cc1ccnc(NS(=O)(=O)c2ccc(NC(=O)c3oc4ccc(F)cc4c3C)cc2)n1 | 4.03% (inactive)
Cc1ccc(NC(=O)COC(=O)CN2CCSC2=O)cc1F | 4.94% (inactive)
Cc1cccc(N(CC(=O)N2CCCC2)S(C)(=O)=O)c1C | 25% (inactive)
CCCCCCNC(=O)O[C@H]1CN(C(=O)OC(C)C)N(C(=O)OC(C)C)[C@@H]2CN(S(=O)(=O)c3ccc(C)cc3)C[C@]12O | -63.8% (active)
C=C(C)COc1ccc(-c2ncncc2-c2ccc(OC)cc2)c(O)c1 | -58.4% (active)
CCCCN(C(C)=O)c1ccc2c(c1)C1CC2CCN1Cc1ccccc1 (centres undefined) | -22.2% (inactive)
Cc1ccc(Nc2nc(N)nc(CN3CCN(Cc4ccccc4)CC3)n2)cc1Cl | 0% (inactive)
Cc1c(CN2CC[C@@H](N3CCN(c4ccccn4)CC3)[C@H](O)C2)[nH]c2ccc(F)cc12 | -50.8% (active)
Cc1cccn2c(=O)c(/C=C(\C#N)S(=O)(=O)c3ccc(Cl)cc3)c(N3CCC(C(N)=O)CC3)nc12 | 0% (inactive)
c1ccc2c(CCN3CCNC[C@H]3Cc3cccc4ccccc34)cccc2c1 | -12.9% (inactive)
